# Screens as filed in PubChem BioAssay.
# LDHA block = blocks human lactate dehydrogenase A; P00338; purified LDHA, NADH/diaphorase-resazurin fluorescence; hits give low values; activity change, % (values are at about 110 or 230 µM); actives 0.15% (n = 480,000); in the data active = activity change below about -30%; inconclusive = mostly about -25% to -30%;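 note: plate controls were DMSO wells for no effect and wells without enzyme for full effect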
#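 Enzyme activity of human lactate dehydrogenase 5 (2 nM; 0.06 mM NADH, 0.2 mM pyruvate, 5 min, RT) is measured via a resazurin/diaphorase fluorescence readout of residual NADH.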
# rTrxR1 inhibitor = rat TrxR1 inhibition. O89049. recombinant rTrxR1, NADPH fluorescence consumption, selenite substrate. Potency, µM (top dose mostly 114 µM), inactives show at the top dose activity change, negative = inhibition, most hits filed as inhibitors. actives 1% (n = 390,000). AID 588453; note: potency is the fitted concentration of half-maximal effect; nearly all actives have a fitted effect of over 65% in size
#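 Rat TrxR1 (90 nM in the dispensed reagent) was pre-reduced with 400 uM NADPH for 5 min at room temperature, then incubated with compound for 15 min. After 400 uM selenite was added, NADPH fluorescence (Ex 340/Em 450 nm) was followed for 8 min.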
# GALK inh = blocks human galactokinase activity. actives 0.007% (n = 270,000). Potency, µM (top dose mostly 57.5 µM), for the others: at the highest dose activity change, negative = inhibition, hits mostly inhibitors. AID 1868. P51570. Purified GALK, Kinase-Glo residual ATP luminescence; note: potency is the fitted concentration of half-maximal effect
#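 The enzyme phosphorylates galactose (100 uM) using ATP (35 uM); inhibition is detected as higher residual ATP, quantified by bioluminescence after 1 h reaction at room temperature, pH 8.0.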
# a7 integrin act = activators of alpha7 integrin expression for muscular dystrophy | alpha7betagal myoblasts, beta-gal FDG fluorescence, 48 h | Potency, µM (highest dose often 38.3 µM), for inactives: at the highest dose activation, most hits filed as activators | actives 0.064% (n = 350,000) | AID 624291;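 note: potency is the fitted concentration of half-maximal effect; 100% = response of the positive control SU9516; nearly all actives have a fitted effect of over 60% in size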
#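 alpha7betagal+/- myoblasts (passage 13, 250/well) treated 48 h at 37C with compounds at 1:260 dilution of DMSO stock. Lysed, then beta-galactosidase activity read as FDG fluorescence (ex 480/em 540) after 30 min, with pre-read for autofluorescence.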
# TrxR1 substrate = is turned over as a substrate by rat TrxR1; Potency, µM (doses to about 114 µM), without a hit: at the top dose activity change, negative = substrate turnover; actives 0.01% (n = 390,000); purified TrxR1 substrate turnover, NADPH consumption readout; AID 588456; note: potency is the fitted concentration of half-maximal effect; nearly all actives have a fitted effect of over 50% in size
#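 Rat TrxR1, dispensed at 90 nM, was prereduced with 400 uM NADPH (final) for 5 min at ~22 deg C, then incubated with compound 15 min before 400 uM selenite. A first-read NADPH fluorescence drop versus no-compound background flagged substrates.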
# PI4K2A block = inhibitors of human PI4K2A | actives 0.13% (n = 420,000) | activity change, negative = inhibition, % at 76.9 µM | purified PI4K2A, ADP-Glo luminescence, 1 h; hits give low values; in the data active = activity change below about -50%; inconclusive = mostly about -30% to -49%;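 note: -100% = wells without enzyme as full effect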
# Target sequence (Q9BTU6 whole entry, looked up): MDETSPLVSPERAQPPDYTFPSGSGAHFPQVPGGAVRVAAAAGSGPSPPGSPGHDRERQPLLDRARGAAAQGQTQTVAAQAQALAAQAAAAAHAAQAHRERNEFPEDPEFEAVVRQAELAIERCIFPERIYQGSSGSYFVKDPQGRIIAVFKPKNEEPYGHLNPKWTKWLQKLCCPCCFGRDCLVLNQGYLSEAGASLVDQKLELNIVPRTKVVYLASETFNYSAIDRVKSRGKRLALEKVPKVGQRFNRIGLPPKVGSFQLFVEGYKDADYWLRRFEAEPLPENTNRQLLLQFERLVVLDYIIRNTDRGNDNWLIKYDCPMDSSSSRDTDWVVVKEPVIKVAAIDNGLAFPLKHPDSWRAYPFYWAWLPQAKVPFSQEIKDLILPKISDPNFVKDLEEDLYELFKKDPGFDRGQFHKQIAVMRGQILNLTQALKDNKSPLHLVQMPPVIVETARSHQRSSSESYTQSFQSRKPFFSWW
#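 Compounds are screened against recombinant PI4K2A using PI as substrate and ATP, the latter dispensed at 300 microM. Reactions run one hour at ambient temperature before ADP-Glo detection; full inhibition defined by wells lacking enzyme.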
# The depositor's hits bear a star; ? = inconclusive; nt = no result shown; [ ] = remark or other dose. A selection: hits, their analogues and other compounds. The true share with any hit is near 1.1%. Unless noted, calls come from the whole dose curve; as a rule, active = well fitted curve in the direction sought with a large enough effect; inconclusive = small, poorly fitted or top-dose-only effect, or another doubt; inactive = no such curve, though single readings can be large; an effect the other way counts as inactive or inconclusive. Unless noted, % is set by controls: 0 for no effect and ±100 for the full control effect.
SMILES,LDHA block,rTrxR1 inhibitor,GALK inh,a7 integrin act,TrxR1 substrate,PI4K2A block
CCOc1cccc2cc(C(=O)NCc3ccc(OC(F)F)c(OC)c3)c(=O)oc12,9,nt,nt,nt,nt,nt
O=C(Nc1ccncc1)c1cc(-c2cccs2)nc2ccccc12,4,nt,nt,nt,nt,nt
COc1ccc(/C=C/c2nc(C#N)c(NCCCN(C)C)o2)cc1OC,13,nt,nt,nt,nt,nt
CCOC(=O)/C(=C\c1cccnc1)C(=O)c1cc(C(C)=O)c(Nc2ccccc2)s1,-3,3.2µM*,-1%,-42%,-6%,-3
Cc1nc([N+](=O)[O-])cn1CC(=O)c1ccc(Cl)cc1,-7,22%,10%,16%,1%,-2
COc1cc2c(C#N)c(N3CCN(c4ccccc4OC)CC3)nc(N)c2c(N)n1,12,13%,-4%,-12%,50%,-55*
O=C(NCCCn1ccnc1)/C(=C/c1cccs1)NC(=O)c1ccco1,-5,11%,5%,8.9µM*,-2%,1
O=C(O)c1ccccc1CSc1nc2ccccc2n1Cc1ccccc1C(=O)O,-32*,4%[57.1 µM],-1%,?,-1%[57.1 µM],3
Cc1cccc(OC(=O)CN2C(=O)C3C4CCC(C4)C3C2=O)c1C (stereo unspecified),-4,10%,0%,2%,4%,-85*
Cc1c([N+](=O)[O-])cc(N2C(=O)C=CC2=O)cc1[N+](=O)[O-],-11,3.2µM*,nt,16%,3%[57.1 µM],-21
COCC(=O)Nc1nc2n(n1)C(c1ccccc1Cl)CC(c1ccc(OC)cc1)N2 (stereo unspecified),1,?,0%,-15%,49%,-1
COC(=O)CCSc1cc(NCCOC(C)=O)c([N+](=O)[O-])c2nonc12,4,44%[0.0914 µM],0%,-3%,-20%,-6
COCC(=O)N/N=C/c1ccc(Sc2nc3ccccc3s2)o1,0,12%[57.1 µM],1%,-7%,9%[57.1 µM],5
CN(C)CCNc1ncnc2sc(-c3ccccc3)cc12,0,6%[57.1 µM],nt,10µM*,6%[57.1 µM],-4
O=CNC12CCC3CC(CC(C3)C1)C2,-2,nt,nt,nt,nt,nt
Nc1c(Cl)c(Cl)nc(C(=O)OCC(=O)NCc2ccccc2)c1Cl,-1,16%,nt,?,-1%,-2
O=C(O)c1ccc(N=Nc2c(O)[nH]c3ccccc23)cc1,-6,-21%,nt,-5%,-16%,-62*
CN(C)S(=O)(=O)c1ccc(-c2nc(C#N)c(N3CCN(c4ccccc4)CC3)o2)cc1,0,nt,nt,nt,nt,nt
CSc1ccc(/C=C/c2nc3ccccc3n2S(=O)(=O)c2ccc(F)c(C)c2)cc1,-8,23%[57.1 µM],nt,nt,24%[57.1 µM],?
CC(C)c1ccc(C2C(c3ccccc3)=C(O)C(=O)N2Cc2ccccn2)cc1 (stereo unspecified),0,nt,nt,nt,nt,nt
COc1ccc(CCN2C(=O)C=CC2=O)cc1OC,-2,0.63µM*,nt,-5%,6%,5
CN(Cc1ccccc1)/[N+]([O-])=N/Oc1ccc([N+](=O)[O-])cc1[N+](=O)[O-],6,2.8µM*,nt,nt,-4%,nt
CC(C)CCNC(=O)c1cnn2c(C(F)(F)F)cc(-c3ccco3)nc12,18,7.1µM*,1%,-17%,12%,-18
O=c1c2c3nc4ccccc4nc3n(Cc3ccccc3)c2ncn1Cc1ccco1,-9,18µM*,-4%,3%,25%,?
COc1cc(NC(=O)CCS(=O)(=O)c2nc(-c3cccs3)cc(C(F)(F)F)n2)cc(OC)c1OC,3,?,nt,nt,-3%,9
CC(CC(=O)C(C#N)C(=O)Nc1ccccc1F)c1ccc(F)cc1 (stereo unspecified),-7,nt,nt,nt,nt,nt
COc1cc(/C=C2/C(=N)N3C(SC)=NSC3=NC2=O)ccc1OC(=O)c1ccco1,-5,7%[57.1 µM],-15%,4µM*,3%[57.1 µM],-5
CCOC(=O)C(=CNC(N)=O)C(=O)OCC,11,nt,nt,nt,nt,nt
